# The sample as a whole holds a higher share of hits than the screen did.
# Epigenetic mod – epigenetic modulators derepressing GFP locus in mouse cells; mouse C127i GFP locus derepression, cytometry, 30 h; Potency, µM (top dose mostly 46.1 µM); actives 0.09% (n = 68,000); AID 597
#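 Read-out is the number of GFP-positive cells, scored as fluorescent objects 20 to 120 um wide, reflecting derepression of a silenced CMV-GFP reporter in murine C127i cells after 30 h compound exposure at 37 C.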
# HBB splice mod – modulators of hemoglobin beta chain splicing. AID 925. HBB splicing reporter cell assay, activation; EGFP reporter with mutant IVS2-654 intron; response scale: normalised to 500 nM splice-correcting PNA. actives 0.06% (n = 65,000). Potency, µM (series often up to 46.1 µM), most hits filed as activators
#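 Compounds were applied for 2 days to HeLa EGFP-654 cells, 500/well in Optimem with 2% FCS. The reporter's EGFP is disrupted by mis-splicing of beta-globin intron IVS2-654. Readout: summed well GFP fluorescence from 488 nm laser scanning; reference was 500 nM antisense […] 654 PNA.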
# GBA mod – modulators of human glucocerebrosidase | P04062 | purified enzyme, resorufin glucoside fluorescence (screen aimed at inhibitors), 20 min | Potency, µM | actives 1.1% (n = 48,000); in the data active means potency below about 15 µM; inconclusive means mostly about 16 µM to 33 µM;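 further: the screen sought inhibitors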
#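 Compounds titrated against 0.2 nM normal enzyme, 30 uM resorufin beta-D-glucopyranoside substrate, citrate/phosphate buffer with taurocholate and tween-20, pH 5.9. Reaction ran 20 min at room temperature; fluorescence (Ex 548/Em 600) gave AC50.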
# UbGFP stabilizer – inhibits proteasome, raising ubiquitin-GFP reporter fluorescence | Ubiquitin-GFP reporter cells, proteasome inhibition, GFP fluorescence; response scale: untreated = 0%, 10 µM MG-132 = 100% | 67,000 tested, under 10 active | Potency, µM (doses to about 45.9 µM), hits mostly activators; active means well fitted activation curve with a large enough effect, not every such curve was filed as active; inconclusive means small, poorly fitted or top-dose-only effect, or another doubt; inactive means no such curve, though single readings can be large or run the other way
#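 Proteasome blockade was scored as a rise in GFP-expressing U2OS cells carrying a ubiquitin(G76V)-GFP construct, imaged after 4 hr compound treatment at 37 °C across a 46 uM–2.9 nM series.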
# Casp7 inh – blocks human caspase-7 allosterically or competitively; P55210; recombinant caspase-7, Ac-DEVD-AFC fluorescence rate; Potency, µM (doses to about 57.5 µM), most hits filed as inhibitors; actives 0.02% (n = 75,000); AID 889; active means well fitted inhibition curve with a large enough effect in the main read-out, with a control signal flat, not every such curve was filed as active; inconclusive means small, poorly fitted or top-dose-only effect, or a change in a side signal
# Casp1 inh – caspase-1 (human) inhibition, allosteric or competitive; Caspase-1 enzyme, Ac-WEHD-AFC fluorogenic rate; Potency, µM (top dose mostly 57.5 µM), usual class: inhibitors; actives 0.03% (n = 75,000)
# Hits are given with their value; – = inactive; ? = inconclusive; · = no result shown; [ ] = remark or other dose. Unless noted, the call rests on the fitted dose curve; in most records, active means well fitted curve in the direction sought with a large enough effect; inconclusive means small, poorly fitted or top-dose-only effect, or another doubt; inactive means no such curve, though single readings can be large; an effect the other way counts as inactive or inconclusive.
SMILES,Epigenetic mod,HBB splice mod,GBA mod,UbGFP stabilizer,Casp7 inh,Casp1 inh
CCOc1cc(OCC)c(C(C)=O)cc1OCC,·,–,·,·,–,–
CCc1ccc(N2C(=O)c3sc4nnc(C)c(=O)n4c3C2=O)cc1,10µM,–,·,–,–,–
CN1CCN(c2ccc(Cl)cc2NS(=O)(=O)c2ccccc2Cl)CC1,?,–,13,–,–,–
N#Cc1ccc(C23CC4(C2)[C@H](CN(CC2CCCCC2)[C@@H]4c2ccccc2)C3c2ccccc2)cc1 (stereo partly specified),·,·,·,·,–,–
NC1=NC2(CCC(c3ccccc3)CC2)n2c(nc3ccccc32)N1 (stereo unspecified),–,–,15,–,–,?
CCOC(=O)c1sc(NC(=O)CSc2nncs2)c(C(=O)OCC)c1C,–,–,9.6,–,–,–
Cc1cccc2cc3c(nc12)SC(=NCC1CCCO1)N(Cc1ccco1)C3 (stereo unspecified),3.2µM,–,·,–,–,–
CCOc1ccc(Cc2nc(-c3nonc3N)no2)cc1OCC,–,–,–,–,–,–
NS(=O)(=O)c1ccc(CCNC(=O)NC2(C(F)(F)F)Oc3ccccc3O2)cc1,?,–,13.6,–,–,–
COc1cccc(Nc2ncc3nc(C)c(=O)n(Cc4cccs4)c3n2)c1,–[9.22 µM],16µM,·,–,?,·
CC(C)CCn1cnc2c(c1=O)c1nc3ccccc3nc1n2Cc1ccc2c(c1)OCO2,–,–[0.369 µM],6.09,–,–,–
COCCn1c(N)c(C(=O)NCC2CCCO2)c2nc3ccccc3nc21 (stereo unspecified),–,·,·,·,·,·
CCCCN(CCCC)S(=O)(=O)c1ccc(C(=O)Nc2nnc(COC)o2)cc1,–,–,?,–,–,–
S=c1[nH]nc(CSc2nc3ccccc3s2)o1,–,–[9.22 µM],·,–,–,–
Oc1ccc(COCc2ccccc2)c2cccnc12,3.16µM,·,–,–,–,–
COc1ccccc1-c1cc(C(F)(F)F)nc(S(=O)(=O)CCCC(=O)NC(C)C)n1,?,–,–,–,–,–
Cc1ccc(OCC(=O)Nc2cccc(-c3nnc(-c4ccccc4)o3)c2)cc1,–,–,8.6,–,–,–
CC(=O)N1CN(Cc2ccccn2)Cc2c1sc1c2CCCC1,–,–,15,–,–,?
Cc1cccn2c(=O)c3cc(C(=O)N(C)C)n(C)c3nc12,–,–,–,–,–,?
CN(c1ccccc1C(=O)Nc1cccc(C(F)(F)F)c1)S(C)(=O)=O,–,–,–,–,–,–
COc1cc(OC)c(OC)cc1CN(C)CCc1ccccn1,–,–,15.1,–,–,–
COc1cccc(-c2cncnc2NCCN2CCOCC2)c1,–[9.22 µM],–,·,–,–,–
COc1ccc(N(CC(=O)Nc2ccc(C)c(C)c2)S(=O)(=O)c2c(C)n[nH]c2C)cc1,–,–,15,–,–,–
COc1ccc(-c2cc3ccccc3n2CC(O)CNC(CO)(CO)CO)cc1 (stereo unspecified),–,–,14,–,–,–
CC(=O)N1CN(CCCn2ccnc2)Cc2c1sc1c2CCCC1,–,–,?,–,–,–
SMILES,Epigenetic mod,HBB splice mod,GBA mod,UbGFP stabilizer,Casp7 inh,Casp1 inh
COc1ccccc1-c1cc(C(=O)NCc2ccccc2)no1,–,–,·,–,–,–
Cc1nn(CC(=O)NCCc2ccccc2)c(=O)c2ccccc12,–,·,–,–,–,–
O=C(c1cccc(COc2ccc(Cl)cc2Cl)c1)N1CCN(c2ccccn2)CC1,–,–,–,–,–,–
O=C(Nc1cccnc1)Nc1ccccc1Cl,–,–,15,–,–,–
CCC(C)N1CC(O)=C(c2nc3ccccc3[nH]2)C1=N (stereo unspecified),–,–,·,–,·,–
Nc1nc(CN2CCN(c3ccccc3)CC2)nc(N2CCCc3ccccc32)n1,–,–[1.84 µM],?,–,–,–

# Compound activity (PubChem BioAssay)
